Data from PubChem BioAssay AID1159580 (chemical genetic matrix, 2015).
The campaign covered roughly 5,500 compounds. About 2,000 (36%) were called active. About 18% were inconclusive and are not listed. Rule as the data show it: active = normalized growth mostly below about 0.91 (no sharp cut-off); inconclusive = no clear call, values can overlap the other calls; inactive = mostly above about 0.92. The list shows a part of the results.

Experiment: chemical genetic growth profiling, strain panel (AID 1159580);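 also: tested at 20 µM; growth read once vehicle control cultures reached saturation at 30 °C; 1 = growth at the plate median or of vehicle wells; lower values mean less growth of the strain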
Details: growth OD

Measured: normalized growth

CC[N+]1(C)CCCC(OC(=O)C(O)(c2ccccc2)c2ccccc2)C1 (stereo not given)
inactive: S. cerevisiae deletion strains, locus YJR066W, strain TOR1, active compounds read low 0.954 | S. cerevisiae deletion strains, locus YKL009W, strain mrt4, active compounds read low 1.01 | S. cerevisiae deletion strains, locus YKL068W, active compounds read low 1.01 | S. cerevisiae deletion strains, locus YKL085W, strain MDH1 (second series), active compounds read low 0.994 | S. cerevisiae deletion strains, locus YKL085W, strain MDH1, active compounds read low 0.994 | S. cerevisiae deletion strains, locus YKL160W, strain elf1, active compounds read low 1.01 | S. cerevisiae deletion strains, locus YKL190W, strain CNB1, active compounds read low 1.01 | S. cerevisiae deletion strains, locus YKR001C, strain vps1, active compounds read low 1.02 | S. cerevisiae deletion strains, locus YKR026C, strain gcn3, active compounds read low 1.04 | S. cerevisiae deletion strains, locus YKR091W, strain srl3, active compounds read low 1.02 | S. cerevisiae deletion strains, locus YLL001W, strain dnm1, active compounds read low 1.01 | S. cerevisiae deletion strains, locus YLL026W, active compounds read low 1.02 | S. cerevisiae deletion strains, locus YLL041C, strain sdh2, active compounds read low 1.02 | S. cerevisiae deletion strains, locus YLR027C, strain aat2, active compounds read low 1.01 | S. cerevisiae deletion strains, locus YLR039C, strain RIC1, active compounds read low 1.03 | S. cerevisiae deletion strains, locus YLR058C, strain SHM2, active compounds read low 1.01 | S. cerevisiae deletion strains, locus YLR102C, strain apc9, active compounds read low 1 | S. cerevisiae deletion strains, locus YLR113W, strain HOG1, active compounds read low 1.05 | S. cerevisiae deletion strains, locus YLR221C, strain rsa3, active compounds read low 1.01 | S. cerevisiae deletion strains, locus YLR258W, strain gsy2, active compounds read low 1.02 | S. cerevisiae deletion strains, locus YLR262C, strain YPT6 (second series), active compounds read low 1.02 | S. cerevisiae deletion strains, locus YLR262C, strain YPT6, active compounds read low 1.07 | S. cerevisiae deletion strains, locus YLR268W, strain sec22, active compounds read low 1.01 | S. cerevisiae deletion strains, locus YLR320W, strain mms22, active compounds read low 1.02 | S. cerevisiae deletion strains, locus YLR330W, strain CHS5, active compounds read low 1.01 | S. cerevisiae deletion strains, locus YLR342W, strain FKS1 (second series), active compounds read low 1.03 | S. cerevisiae deletion strains, locus YLR342W, strain FKS1, active compounds read low 1.03 | S. cerevisiae deletion strains, locus YLR357W, strain rsc2, active compounds read low 1.02 | S. cerevisiae deletion strains, locus YLR370C, strain arc18, active compounds read low 1.03 | S. cerevisiae deletion strains, locus YLR371W, strain rom2, active compounds read low 1.01 | S. cerevisiae deletion strains, locus YLR384C, strain iki3, active compounds read low 1.02 | S. cerevisiae deletion strains, locus YLR418C, strain cdc73, active compounds read low 1.03 | S. cerevisiae deletion strains, locus YML016C, strain PPZ1, active compounds read low 1 | S. cerevisiae deletion strains, locus YML032C, strain rad52, active compounds read low 1.02 | S. cerevisiae deletion strains, locus YML120C, strain ndi1, active compounds read low 1.01 | S. cerevisiae deletion strains, locus YML124C, strain tub3, active compounds read low 1.01 | S. cerevisiae deletion strains, locus YMR058W, strain fet3, active compounds read low 1.02 | S. cerevisiae deletion strains, locus YMR078C, strain ctf18, active compounds read low 0.998 | S. cerevisiae deletion strains, locus YMR125W, strain sto1, active compounds read low 1.02 | S. cerevisiae deletion strains, locus YMR129W, active compounds read low 1.03 | S. cerevisiae deletion strains, locus YMR205C, strain PFK2, active compounds read low 1.03 | S. cerevisiae deletion strains, locus YMR223W, strain ubp8, active compounds read low 1.03 | S. cerevisiae deletion strains, locus YMR231W, strain pep5, active compounds read low 1.03 | S. cerevisiae deletion strains, locus YMR263W, strain SAP30, active compounds read low 1.01 | S. cerevisiae deletion strains, locus YMR307W, strain GAS1, active compounds read low 1.1 | S. cerevisiae deletion strains, locus YNL067W, strain RPL9B, active compounds read low 1.01 | S. cerevisiae deletion strains, locus YNL071W, strain lat1, active compounds read low 1.02 | S. cerevisiae deletion strains, locus YNL128W, strain TEP1, active compounds read low 1.03 | S. cerevisiae deletion strains, locus YNL153C, strain GIM3, active compounds read low 0.997 | S. cerevisiae deletion strains, locus YNL183C, strain NPR1, active compounds read low 0.942 | S. cerevisiae deletion strains, locus YNL209W, strain ssb2, active compounds read low 1.02 | S. cerevisiae deletion strains, locus YNL233W, strain BNI4, active compounds read low 1.01 | S. cerevisiae deletion strains, locus YNL248C, strain rpa49, active compounds read low 1.02 | S. cerevisiae deletion strains, locus YNL250W, strain rad50, active compounds read low 1.01 | S. cerevisiae deletion strains, locus YNL271C, strain bni1, active compounds read low 1.03 | S. cerevisiae deletion strains, locus YNL298W, strain CLA4, active compounds read low 1.01 | S. cerevisiae deletion strains, locus YNL307C, strain MCK1, active compounds read low 1.02 | S. cerevisiae deletion strains, locus YNL322C, strain KRE1 (second series), active compounds read low 1.01 | S. cerevisiae deletion strains, locus YNL322C, strain KRE1, active compounds read low 1.01 | S. cerevisiae deletion strains, locus YNR049C, strain mso1, active compounds read low 1.02 | S. cerevisiae deletion strains, locus YNR052C, strain pop2, active compounds read low 1.02 | S. cerevisiae deletion strains, locus YOL006C, strain TOP1, active compounds read low 1 | S. cerevisiae deletion strains, locus YOL012C, strain htz1 0.812 | S. cerevisiae deletion strains, locus YOL147C, strain pex11, active compounds read low 1.01 | S. cerevisiae deletion strains, locus YOR001W, strain rrp6, active compounds read low 1.01 | S. cerevisiae deletion strains, locus YOR061W, strain CKA2, active compounds read low 1.01 | S. cerevisiae deletion strains, locus YOR069W, strain VPS5, active compounds read low 1.01 | S. cerevisiae deletion strains, locus YOR070C, strain gyp1, active compounds read low 1.01 | S. cerevisiae deletion strains, locus YOR080W, strain dia2, active compounds read low 1.01 | S. cerevisiae deletion strains, locus YOR083W, strain WHI5, active compounds read low 1.01 | S. cerevisiae deletion strains, locus YOR106W, strain vam3, active compounds read low 1.02 | S. cerevisiae deletion strains, locus YOR136W, strain idh2, active compounds read low 1.01 | S. cerevisiae deletion strains, locus YOR144C, strain elg1, active compounds read low 1.01 | S. cerevisiae deletion strains, locus YOR184W, strain ser1, active compounds read low 1 | S. cerevisiae deletion strains, locus YOR231W, strain MKK1, active compounds read low 1.03 | S. cerevisiae deletion strains, locus YOR265W, strain rbl2, active compounds read low 1.01 | S. cerevisiae deletion strains, locus YOR270C, strain vph1, active compounds read low 1.1 | S. cerevisiae deletion strains, locus YOR290C, strain snf2, active compounds read low 1.01 | S. cerevisiae deletion strains, locus YOR316C, strain cot1, active compounds read low 1.01 | S. cerevisiae deletion strains, locus YPL051W, strain arl3, active compounds read low 1.01 | S. cerevisiae deletion strains, locus YPL078C, strain atp4, active compounds read low 1.02 | S. cerevisiae deletion strains, locus YPL106C, strain sse1, active compounds read low 1.02 | S. cerevisiae deletion strains, locus YPL240C, strain hsp82, active compounds read low 1.04 | S. cerevisiae deletion strains, locus YPL256C, strain CLN2, active compounds read low 1.04 | S. cerevisiae deletion strains, locus YPR119W, strain clb2, active compounds read low 1.01 | S. cerevisiae deletion strains, locus YPR141C, strain kar3, active compounds read low 1.01 | S. cerevisiae deletion strains, locus YPR163C, strain tif3, active compounds read low 1.01 | S. cerevisiae deletion strains, locus YPR167C, strain met16, active compounds read low 1.01 | S. cerevisiae deletion strains, strain wtn01, active compounds read low 1.01 | S. cerevisiae strains, strain wild type, active compounds read low 1.01
